An excerpt weighted towards active compounds, which were near 2.6% of everything screened.
PAFAH1B3 FP inh: inhibitors of human PAFAH1B3; 340,000 tested, 0.28% active; AID 492972; inhibition, % at 3.39 µM; Q15102; recombinant PAFAH1B3, FP-rhodamine probe, fluorescence polarization;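 active = inhibition above the screen-wide average of all tested compounds plus 3 SD, cut at about 25% in these data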
Target sequence (Q15102 whole entry, looked up): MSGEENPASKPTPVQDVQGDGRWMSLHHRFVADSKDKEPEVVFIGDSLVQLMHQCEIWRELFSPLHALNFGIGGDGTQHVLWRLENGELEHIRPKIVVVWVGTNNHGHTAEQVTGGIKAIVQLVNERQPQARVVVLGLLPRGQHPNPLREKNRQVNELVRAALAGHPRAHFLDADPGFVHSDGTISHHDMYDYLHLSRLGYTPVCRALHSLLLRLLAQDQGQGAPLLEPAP
PKA-R1A act: PKA-R1A complex activation; activation, % at 11.4 µM; P00514+P68181; 340,000 tested, 0.083% active; PKA-R1A dissociation, Cy5-IP20 fluorescence polarization; scaled: DMSO 0%, 113 µM cGMP 100%;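 active = percent activation above the mean of all tested compounds plus 3 SD, cut at about 19% in these data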;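 also: higher means more PKAc released from R1A so a rise in polarization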
PAFAH1B2 FP inh: inhibitors of human PAFAH1B2; inhibition, % at 3.39 µM; recombinant PAFAH1B2, FP-rhodamine activity probe, fluorescence polarization; 340,000 tested, 1.2% active;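 active = inhibition above the mean of all tested compounds plus 3 SD, cut at about 24% in these data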
Target sequence (P68402 whole entry, looked up): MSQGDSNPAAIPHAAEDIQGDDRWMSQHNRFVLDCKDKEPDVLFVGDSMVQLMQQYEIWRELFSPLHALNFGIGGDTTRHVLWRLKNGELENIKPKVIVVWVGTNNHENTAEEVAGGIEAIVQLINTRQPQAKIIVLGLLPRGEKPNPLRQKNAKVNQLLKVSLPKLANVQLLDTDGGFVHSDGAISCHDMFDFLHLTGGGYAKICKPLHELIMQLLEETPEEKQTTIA
pPAFAH FP inh: pPAFAH (human) enzyme inhibition. Q13093. recombinant pPAFAH, FP-rhodamine probe fluorescence polarization. inhibition, % at 3.39 µM. 330,000 tested, 1.5% active. AID 463082;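 active = inhibition above the mean inhibition across the screen plus 3 SD, cut at about 25% in these data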;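 also: inhibitors block binding of the rhodamine activity-based probe so polarization drops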
PKA-R2B act: activates the human PKA-R2B holoenzyme complex; P22694+P31323; PKA-R2B holoenzyme dissociation, Cy5-IP20 fluorescence polarization; R2B truncated from residue 108, S112A mutant; 0% DMSO only, 100% 113 µM cGMP; activation, % at 11.4 µM; 340,000 tested, 0.079% active; AID 504700;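 active = activation above a cutoff set at the mean over all compounds plus 3 SD, cut at about 18% in these data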;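 also: higher means more holoenzyme dissociation and a rise in polarization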
PAFAH2 FP inh: inhibitors of human PAFAH2; recombinant PAFAH2, FP-rhodamine activity probe, fluorescence polarization; AID 492956; 340,000 tested, 0.99% active; inhibition, % at 3.39 µM; Q99487;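 active = inhibition above the mean over all tested compounds plus 3 SD, cut at about 30% in these data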;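 also: inhibitors block probe labeling of enzyme so polarization drops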
A number is an active result; - = inactive; . = no result shown.

SMILES	PAFAH1B3 FP inh	PKA-R1A act	PAFAH1B2 FP inh	pPAFAH FP inh	PKA-R2B act	PAFAH2 FP inh
O=c1c(-c2ccccc2)c(-c2ccccc2)oc2cc(O)cc(O)c12	-	-	-	-	-	-
O=C(Nc1cccnc1Cl)c1cc2ccccc2o1	-	-	-	-	-	-
COc1ccc(NS(=O)(=O)c2cccc(NC(=O)c3ccc(S(=O)(=O)N4CCCCCC4)cc3)c2)cc1	-	-	-	-	-	-
S=c1[nH]nc(-c2cc(-c3ccco3)[nH]n2)n1-c1ccccc1Cl	-	-	-	29	-	-
O=C(NCC1CCCO1)c1cc([N+](=O)[O-])ccc1N1CCC(Cc2ccccc2)CC1 (stereo not drawn)	-	-	-	-	-	-
Cc1ccc(C)c(Cn2nnc3c(=O)[nH]c(C4CCN(S(=O)(=O)c5ccc(S(=O)(=O)N(C)C)cc5)CC4)nc32)c1	-	-	-	-	-	-
Cc1ccc(S(=O)(=O)n2cc(CO)c3ccccc32)cc1	-	-	47	.	-	-
COc1ccc([C@@H]2CC=C(C(=O)O)[C@H](c3ccc(F)cc3)N2S(=O)(=O)c2ccccc2C)cc1	-	-	25	-	-	-
O=C(COC(=O)C1CC1)Nc1ccc2[nH]c(=O)[nH]c2c1	-	-	-	-	-	-
COc1ccc(N2CCN(C(=O)NC3CCCCC3)CC2)cc1	-	-	-	-	-	-
Cc1[nH]n(-c2ncc(-c3ccccc3)s2)c(=O)c1C(c1ccc(Cl)cc1)C(C#N)C#N (stereo not drawn)	-	-	-	27.1	-	-
Cc1cc(=O)[nH]c(SCC(=O)C23CC4CC(CC(C4)C2)C3)c1C#N	-	-	63	-	-	49
Nc1c(S(=O)(=O)c2cccs2)c2nc3ccccc3nc2n1Cc1ccccc1	-	-	-	-	-	-
Cc1c(CCC(=O)O)c(=O)oc2cc(OCc3ccccc3Br)ccc12	-	-	-	33	-	-
Cc1ccc(C(=O)N2CCCC(CCC(=O)N3CCN(c4ccccn4)CC3)C2)s1 (stereo not drawn)	-	-	-	30.2	-	-
COc1cc(/C=C/C(=O)OCC(=O)c2ccc(S(=O)(=O)N3CCCCC3)cc2)cc(OC)c1OC	-	-	-	.	-	-
O=C(CCC(=O)N1CCN(S(=O)(=O)c2ccc(Cl)cc2)CC1)NC1CCCc2ccccc21 (stereo not drawn)	-	-	26	-	-	-
O=C(Cn1cc[n+](CC(=O)c2ccc(Cl)cc2Cl)c1)c1ccc(Cl)cc1Cl	.	.	.	32.8	.	.
O=C(CCOc1ccccc1)N1CCN(c2ccc(O)cc2)CC1	-	-	-	31	-	-
COc1ccc(NS(=O)(=O)c2cccc(C(=O)N3CCCCCC3)c2)cc1	-	-	-	31.1	-	-
CCOc1ccc(N(CC(=O)N2CCOCC2)S(=O)(=O)c2ccc(F)cc2)cc1	-	-	-	-	-	-
O=C(O)c1ccc2c(c1)C1C=CCC1C(c1cc3c(cc1Br)OCO3)N2 (stereo not drawn)	-	-	-	-	-	-
O=C(O)c1cccc(S(=O)(=O)Nc2ccc(N3CCCCC3)cc2)c1	-	-	-	26.7	-	-
Cc1cccc(N(C)C(=O)COc2cc(=O)n(C)c3ccccc23)c1	-	-	-	34	-	-
O=C(O/N=C/c1ccc(Cl)cc1)C1CCCCC1	-	-	93.8	-	-	76.6
SMILES	PAFAH1B3 FP inh	PKA-R1A act	PAFAH1B2 FP inh	pPAFAH FP inh	PKA-R2B act	PAFAH2 FP inh
O=C(Nc1nc(-c2ccccc2)cs1)c1ccc(=O)[nH]c1	-	-	-	-	-	-
S=C(c1ccccc1)N(c1ccccc1)c1ccccc1	-	-	38	-	-	-
COc1ccc2c(c1)cc(C(=O)N[C@H](C(=O)N1CCC(C(=O)O)CC1)C(C)C)n2C	-	-	-	-	-	-
Cc1c(C)c2ccc(OCC(=O)Nc3ccccn3)cc2oc1=O	-	-	-	-	-	-
CCOc1ccc(NC(=O)c2ccc(F)cc2F)cc1	-	-	-	-	-	-
COc1ccccc1/C=C/C(=O)OCC(=O)NNC(=O)c1ccccc1	-	-	-	-	-	-
O=C(O)/C=C/c1ccc([N+](=O)[O-])o1	-	-	-	-	-	-
Cc1c(Cl)cccc1NC(=O)CSc1nnnn1C	-	-	-	-	-	-
CCCn1nc(C(=O)NNC(=O)CCCOc2ccc(OC)cc2)c2ccccc2c1=O	-	-	-	-	-	-
CCOC(=O)c1cc(CC)sc1NC(=O)C1CC(=O)NN1Cc1ccccc1 (stereo not drawn)	-	-	-	32	-	-
Nn1c(SCC(=O)N2CCN(S(=O)(=O)c3ccc(Cl)cc3)CC2)nnc1-c1cccs1	-	-	-	31	-	-
O=C(CN1C(=O)S/C(=C\c2cc(Cl)c(O)c(Cl)c2)C1=O)Nc1ccccc1	-	-	-	25.5	-	-
CSc1cccc(NC(=O)/C=C/c2ccco2)c1	-	-	-	25.1	-	-
O=[N+]([O-])c1ccc(O)c(C=Nc2ccc3oc(Cc4ccc(Cl)cc4)nc3c2)c1	.	.	.	46	.	.
Cn1ccsc1=NC(=O)c1ccc(S(C)(=O)=O)c([N+](=O)[O-])c1	-	-	-	-	-	-
CCOC(=O)N1CCC(N2CCN(S(=O)(=O)c3ccc(Cl)cc3)CC2)CC1	-	-	29	-	-	-
Cc1ccc(CCNC(=O)C2CCCN(S(=O)(=O)c3c(C)noc3C)C2)cc1 (stereo not drawn)	-	-	27.3	-	-	-
CC1=NN(c2nc(N)nc(/C(C#N)=C/c3ccc([N+](=O)[O-])o3)n2)C(C)(C)C1	-	-	-	.	-	-
COc1ccc(C=O)cc1CN1CCCN(Cc2ccccc2F)S1(=O)=O	-	-	-	-	-	-
O=C(COC(=O)c1ccc2ncsc2c1)NC(=O)c1ccccc1	-	-	-	-	-	-
O=C(O)c1ccc(CSCc2ccccc2Cl)o1	-	-	30	-	-	-
O=C1CC(=C2c3ccccc3-c3ccccc32)C(=O)N1CCN1CCN(c2cccc(Cl)c2)CC1	-	-	-	26.4	-	-
C=CCOc1cccc(/C=N/NC(=O)CN2CCCCC2)c1	-	-	-	-	-	-
CCOC(=O)N1CCN(C(=O)c2ccc3oc(CCCc4ccccc4)nc3c2)CC1	-	-	-	-	-	-
COC(=O)c1c(NC(=O)COC(=O)CCNS(=O)(=O)c2ccc(NC(C)=O)cc2)sc(C)c1C	-	-	-	-	-	-
CC(C)NC(=O)N(C)C[C@H]1Oc2ccc(NS(=O)(=O)c3ccc(Cl)cc3)cc2CC(=O)N([C@@H](C)CO)C[C@@H]1C	-	-	-	-	-	-
CCc1ccc(NC(=O)COC(=O)/C=C/c2c(C)nn(C3CCS(=O)(=O)C3)c2Cl)cc1 (stereo not drawn)	-	-	-	-	-	-
Cc1cc(C(=O)CSc2cccc[n+]2[O-])c(C)n1-c1ccc(Br)cc1	.	.	.	44	.	.

High-throughput results from PubChem BioAssay.
